Among the data in PubChem BioAssay are composite z-score and z-score values, retold here.

Active and inactive are the calls of the source.

Assay [1] can be described thus: small molecules captured by biotinylated probe aFSTL3 – biochemical, small-molecule microarray, fluorescence 635/667, stem cell growth factor project, primary screen (AID 1064).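 Further: measures binding of the biotinylated anti-FSTL3 antibody to printed compounds.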 Particulars: higher = more signal.
A short description of assay [2]: binders from COS7 lysate, DM2A8 probe, primary screen, torsin A project, cell lysate, small-molecule microarray, fluorescence 635/667 (AID 1065). Particulars: higher = more signal, COS7 lysate expressing mutant human TOR1A.
Assay [3] is described as follows: small molecules captured by biotinylated probe aFGF2 – biochemical, small-molecule microarray, fluorescence 635/667, stem cell growth factor project, primary screen (AID 1067).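 Further: measures binding of biotinylated aFGF2 protein to printed compounds on slides; z-score merges feature fluorescence and signal-to-noise across triplicate slides.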 Particulars: higher = more signal.
Assay [4] in a line: small molecules captured by biotinylated probe aFGF10 – biochemical, small-molecule microarray, fluorescence 635/667, stem cell growth factor project, primary screen (AID 1071).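 Further: score merges 667 nm spot intensity and signal to noise from triplicate slides.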 Particulars: higher = more signal.
Assay [5] has as its target Neurogenic locus notch homolog protein 2 (Homo sapiens) (UniProt Q04721). Put plainly: small molecules binding Notch2 protein – biochemical, small-molecule microarray, 635 nm fluorescence, stem cell growth factors, primary screen (AID 1073). Particulars: higher = more signal.
The target in assay [6] is Pro-neuregulin-1, membrane-bound isoform (Homo sapiens) (UniProt Q02297). The experiment in a line: small molecules binding neuregulin-1 protein – biochemical, small-molecule microarray, fluorescence 635/667, psychiatric disease protein project, primary screen (AID 1075).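 Further: score combines 667 nm spot fluorescence with signal to noise.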 The conditions noted are these: NRG1 binding, 635 nm fluorescence, higher = more signal.
Sequence of Pro-neuregulin-1, membrane-bound isoform (Homo sapiens) (Q02297 whole entry, looked up, the tested form may be a part, canonical isoform): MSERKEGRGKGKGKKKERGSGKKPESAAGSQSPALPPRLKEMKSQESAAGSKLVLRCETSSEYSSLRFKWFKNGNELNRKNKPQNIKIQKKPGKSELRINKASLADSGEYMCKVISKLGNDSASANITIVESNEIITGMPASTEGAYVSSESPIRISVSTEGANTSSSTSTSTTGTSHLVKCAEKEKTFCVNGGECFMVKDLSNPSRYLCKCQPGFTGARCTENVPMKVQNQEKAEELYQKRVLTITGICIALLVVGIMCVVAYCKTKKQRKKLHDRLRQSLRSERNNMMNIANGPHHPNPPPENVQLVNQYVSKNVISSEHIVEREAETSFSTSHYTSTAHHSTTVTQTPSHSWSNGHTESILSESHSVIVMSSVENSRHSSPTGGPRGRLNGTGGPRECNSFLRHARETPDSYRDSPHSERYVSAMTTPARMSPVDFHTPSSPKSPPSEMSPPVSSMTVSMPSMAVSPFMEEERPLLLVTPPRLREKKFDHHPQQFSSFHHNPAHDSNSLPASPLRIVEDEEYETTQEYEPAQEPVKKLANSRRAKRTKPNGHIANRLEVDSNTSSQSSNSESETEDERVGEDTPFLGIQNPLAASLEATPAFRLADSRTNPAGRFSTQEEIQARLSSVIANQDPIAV
Assay [7] relates to Neuregulin-1 EGF-like domain. The experiment in a line: small molecules binding NRG1 EGF domain – biochemical, small-molecule microarray, 635 nm fluorescence, primary screen (AID 1081).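 Further: binding of the protein to compounds printed on small-molecule microarray slides.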 Particulars: higher = more signal.
Assay [8] is described as follows: FRG1 expression reporter modulators in myotubes – cell-based, C2C12 myotubes, firefly/Renilla luciferase, luminescence, FRG1 inhibition for FSHD, primary screen (AID 1084). The conditions noted are these: FRG1 promoter luciferase, higher = more signal, called active from +8 up or from −8 down.
The nature of assay [9]: small molecules captured by biotinylated probe aFST – biochemical, small-molecule microarray, fluorescence 635/667, stem cell growth factor project, primary screen (AID 1086).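 Further: score merges 667 nm fluorescence with signal-to-noise of each printed compound spot.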 Particulars: higher = more signal.
Assay [10] in a line: binders of probe aHhip on microarray, primary screen, stem cell growth factor project, biochemical, small-molecule microarray, fluorescence 635/667 (AID 1087).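 Further: score merges spot fluorescence at 667nm with spot signal to noise ratio.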 The conditions noted are these: higher = more signal.
Assay [11] has as its system PRMT1 (protein arginine N-methyltransferase 1). Put plainly: small molecules binding arginine methyltransferase PRMT1 – biochemical, small-molecule microarray, 635 nm fluorescence, primary screen (AID 1088).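 Further: binding of Prmt1 protein to compounds spotted on small-molecule microarray slides.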 The conditions noted are these: higher = more signal.
Assay [12] is described as follows: growth effects on S. cerevisiae YJM789 – YJM789 clinical isolate, OD600, 24 h, basal, primary screen (AID 1089).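 Further: growth of clinical yeast isolate S. cerevisiae YJM 789 seeded 1000 cells per well; test concentration not given here.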 The conditions noted are these: higher = more signal, called active from +8 up or from −8 down.
A short description of assay [13]: S. pombe growth modifiers, basal conditions – strain 972, OD600, 24 h, no modulator, primary screen (AID 1090).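 Further: basal condition with compound alone and no growth modifier present; test concentration not given here.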 Particulars: S. pombe 972 growth, higher = more signal, called active from +8 up or from −8 down.
Assay [14] in a line: budding yeast growth modifiers under rapamycin – strain BY4716, OD600, 96 h, primary screen (AID 1091). Further: test concentration not given here. The conditions noted are these: S. cerevisiae BY4716 + rapamycin, higher = more signal, called active from +8 up or from −8 down.
The target of assay [15] is Torsin-1A-interacting protein 2 (Homo sapiens) (UniProt Q8NFQ8). Put plainly: small molecules binding lysate-expressed LULL1 – cell lysate, human LULL1 lysate, 635/667 nm fluorescence, primary screen (AID 1092).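 Further: probe is lysate of COS7 cells overexpressing human LULL1; score merges per-feature 667 nm fluorescence with signal-to-noise.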 Particulars: small-molecule microarray, hLULL1 lysate binding, 635 nm fluorescence; higher = more signal.
Sequence of Torsin-1A-interacting protein 2 (Homo sapiens) (Q8NFQ8 whole entry, looked up): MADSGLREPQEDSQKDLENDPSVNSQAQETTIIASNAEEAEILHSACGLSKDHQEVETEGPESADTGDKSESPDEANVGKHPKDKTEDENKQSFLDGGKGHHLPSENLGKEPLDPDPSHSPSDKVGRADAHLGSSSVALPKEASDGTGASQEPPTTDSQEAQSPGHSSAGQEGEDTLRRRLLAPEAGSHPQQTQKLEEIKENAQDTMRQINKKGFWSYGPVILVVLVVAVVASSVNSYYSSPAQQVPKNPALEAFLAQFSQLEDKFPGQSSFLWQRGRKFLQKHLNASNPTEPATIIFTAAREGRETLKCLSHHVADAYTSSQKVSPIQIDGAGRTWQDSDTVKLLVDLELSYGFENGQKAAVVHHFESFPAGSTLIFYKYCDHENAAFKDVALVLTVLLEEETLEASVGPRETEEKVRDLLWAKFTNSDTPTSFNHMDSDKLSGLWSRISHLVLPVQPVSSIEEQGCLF
Assay [16] can be described thus: optical density change of DRC41 E. coli – strain DRC41, OD650, 24 h, E. coli filamentation project, primary screen (AID 1093).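 Further: MC1000 strain lacking acrAB efflux and sulA so SOS filamentation is blocked; test concentration not given here.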 The conditions noted are these: E. coli DRC41 growth, higher = more signal, called active from +8 up or from −8 down.
The nature of assay [17]: probe aLefty2 binding to arrayed compounds – biochemical, biotinylated probe, 635/667 nm fluorescence, primary screen (AID 1094).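 Further: score merges spot fluorescence near 667 nm with spot signal-to-noise ratio.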 Particulars: small-molecule microarray, higher = more signal.
Assay [18] concerns Noggin (protein binding on small-molecule microarray). Put plainly: small molecules binding Noggin protein – biochemical, 635/667 nm fluorescence, primary screen (AID 1095).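 Further: score merges 667 nm feature fluorescence with signal to noise over triplicate slides.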 Particulars: 635 nm fluorescence, higher = more signal.
Assay [19] deals with Neurogenic locus notch homolog protein 3 (Homo sapiens) (UniProt Q9UM47). Put plainly: small molecules binding NOTCH3 protein – biochemical, 635/667 nm fluorescence, primary screen (AID 1096). The conditions noted are these: small-molecule microarray, 635 nm fluorescence, higher = more signal.
Assay [20] is described as follows: probe aEGFR binding to arrayed compounds – biochemical, biotinylated probe, 635/667 nm fluorescence, primary screen (AID 1097).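 Further: probe is a biotinylated anti-EGFR antibody binding compounds printed on slides; score combines fluorescence near 667 nm and signal to noise of each spot.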 The conditions noted are these: small-molecule microarray, higher = more signal.

Sequence of Neurogenic locus notch homolog protein 2 (Homo sapiens) (Q04721 whole entry, looked up, canonical isoform): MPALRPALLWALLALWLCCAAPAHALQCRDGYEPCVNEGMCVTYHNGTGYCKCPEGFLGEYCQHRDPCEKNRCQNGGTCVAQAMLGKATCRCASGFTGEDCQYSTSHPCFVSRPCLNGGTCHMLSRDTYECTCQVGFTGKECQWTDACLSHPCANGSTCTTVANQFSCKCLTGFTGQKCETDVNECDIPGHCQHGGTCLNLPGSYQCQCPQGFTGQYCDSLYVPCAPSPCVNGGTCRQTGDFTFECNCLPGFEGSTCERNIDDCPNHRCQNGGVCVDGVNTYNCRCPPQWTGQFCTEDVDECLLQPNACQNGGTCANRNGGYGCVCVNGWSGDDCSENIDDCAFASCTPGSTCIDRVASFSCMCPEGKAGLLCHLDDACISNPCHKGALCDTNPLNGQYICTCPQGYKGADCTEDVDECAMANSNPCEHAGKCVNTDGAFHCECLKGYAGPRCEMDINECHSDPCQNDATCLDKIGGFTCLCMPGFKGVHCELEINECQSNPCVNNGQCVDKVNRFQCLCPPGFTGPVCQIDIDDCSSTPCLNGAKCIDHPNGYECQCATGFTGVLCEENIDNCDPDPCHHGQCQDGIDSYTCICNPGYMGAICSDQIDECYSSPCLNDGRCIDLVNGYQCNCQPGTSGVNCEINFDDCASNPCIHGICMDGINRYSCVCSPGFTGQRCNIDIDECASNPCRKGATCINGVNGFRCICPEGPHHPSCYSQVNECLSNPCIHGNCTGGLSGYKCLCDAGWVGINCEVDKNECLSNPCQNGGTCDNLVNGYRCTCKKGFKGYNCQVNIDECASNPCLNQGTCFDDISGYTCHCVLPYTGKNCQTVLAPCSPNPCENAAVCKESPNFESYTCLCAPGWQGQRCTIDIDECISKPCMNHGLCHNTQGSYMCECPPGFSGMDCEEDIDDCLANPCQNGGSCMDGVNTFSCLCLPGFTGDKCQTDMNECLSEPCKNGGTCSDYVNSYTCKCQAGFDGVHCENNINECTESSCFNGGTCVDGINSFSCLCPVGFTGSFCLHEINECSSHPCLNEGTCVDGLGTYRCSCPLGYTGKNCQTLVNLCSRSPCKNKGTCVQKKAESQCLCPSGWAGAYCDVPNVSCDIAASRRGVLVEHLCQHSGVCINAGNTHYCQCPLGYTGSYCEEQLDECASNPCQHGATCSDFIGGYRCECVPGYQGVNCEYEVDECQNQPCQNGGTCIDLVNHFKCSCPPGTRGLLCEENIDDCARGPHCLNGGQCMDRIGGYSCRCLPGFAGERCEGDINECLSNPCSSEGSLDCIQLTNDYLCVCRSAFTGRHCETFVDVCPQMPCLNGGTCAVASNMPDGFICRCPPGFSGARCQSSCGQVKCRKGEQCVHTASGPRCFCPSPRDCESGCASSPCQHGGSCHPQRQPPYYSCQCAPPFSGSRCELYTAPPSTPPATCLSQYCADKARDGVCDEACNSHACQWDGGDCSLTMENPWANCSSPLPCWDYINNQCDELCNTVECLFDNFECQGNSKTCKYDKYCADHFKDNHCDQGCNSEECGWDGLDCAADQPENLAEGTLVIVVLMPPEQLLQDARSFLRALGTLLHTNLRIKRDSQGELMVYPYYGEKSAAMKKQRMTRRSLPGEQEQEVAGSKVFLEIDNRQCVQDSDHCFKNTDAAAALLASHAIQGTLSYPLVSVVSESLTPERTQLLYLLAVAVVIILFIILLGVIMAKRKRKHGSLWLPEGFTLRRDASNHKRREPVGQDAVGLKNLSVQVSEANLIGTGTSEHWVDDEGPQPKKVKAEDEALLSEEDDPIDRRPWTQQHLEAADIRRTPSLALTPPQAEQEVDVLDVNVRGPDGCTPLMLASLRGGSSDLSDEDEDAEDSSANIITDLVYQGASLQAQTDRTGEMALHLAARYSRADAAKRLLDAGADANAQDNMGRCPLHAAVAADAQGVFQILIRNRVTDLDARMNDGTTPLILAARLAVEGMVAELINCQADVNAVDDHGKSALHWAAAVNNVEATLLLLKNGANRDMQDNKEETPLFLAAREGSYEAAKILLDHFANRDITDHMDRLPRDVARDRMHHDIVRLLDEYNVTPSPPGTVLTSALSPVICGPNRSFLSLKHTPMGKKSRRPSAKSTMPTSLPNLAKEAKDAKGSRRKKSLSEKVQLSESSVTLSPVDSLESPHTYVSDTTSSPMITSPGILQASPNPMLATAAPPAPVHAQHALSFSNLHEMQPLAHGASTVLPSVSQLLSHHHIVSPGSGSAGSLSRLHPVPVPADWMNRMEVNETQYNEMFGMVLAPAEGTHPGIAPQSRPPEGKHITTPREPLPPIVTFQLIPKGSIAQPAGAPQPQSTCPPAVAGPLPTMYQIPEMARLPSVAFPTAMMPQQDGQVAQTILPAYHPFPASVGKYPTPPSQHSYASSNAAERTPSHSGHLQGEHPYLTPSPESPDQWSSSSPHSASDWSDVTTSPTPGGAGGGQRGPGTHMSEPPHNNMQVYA

For the compound `C=CCOC(=O)[C@H]1[C@@H]2C(=O)O[C@@H](c3ccccc3)[C@@H](c3ccccc3)N2[C@@H](c2ccc(OCCOC(=O)[C@@H]3C[C@@H]4C(=O)N[C@@H](CC(C)C)C(=O)N4[C@@H]3c3ccc(O)cc3)cc2)[C@]12C(=O)Nc1ccccc12`, the composite z-score in [1] is -0.254; in assay [2], 0.479; in assay [3] it was 0.0056; in assay [4], 0.649; in [5], 0.85; in assay [6], 1.02. The composite z-score is 1.2 in assay [7]; 0.0922 in assay [9]; 0.0201 in assay [10]; 1.53 in [11]; 3.2 in [15]; 0.115 in [17]. Further, the composite z-score in assay [18] was determined as 1.49; in assay [19] it was 1.1; in assay [20], 0.0195. Besides, the z-score was 0.631 (inactive) in [8]; 0.963 (inactive) in [12]; 1.32 (inactive) in assay [13]; 4.11 (inactive) in assay [14]; 0.703 (inactive) in assay [16].

As for `[N-]=[N+]=Nc1ccccc1[C@H]1OC(c2ccc(OCCCO)cc2)=N[C@@]1(CCS(=O)(=O)c1ccccc1)C(=O)NCC(O)CO` (stereo not given in full), the composite z-score in [1] came out at 0.408; in assay [2] it was 0.652; in [3] it was 0.0367; in assay [4] it was 0.543; in assay [5] it was 1.35; in assay [6] it was 1.75. The composite z-score is 1.3 in assay [7]; 1.1 in assay [9]; -0.283 in assay [10]; 0.976 in assay [11]; 3.64 in assay [15]; 0.207 in assay [17]. In addition, the composite z-score in [18] is 0.108; in assay [19] it was 0.244; in assay [20], -0.111. For the same compound, the z-score in assay [8] is 5.85 (inactive); in assay [12], -0.733 (inactive); in [13], -0.213 (inactive); in assay [14], 0.803 (inactive); in assay [16], -0.168 (inactive).

Consider `CC(C)[Si](C#Cc1ccc(Oc2ccccc2)cc1)(O[Si](C#Cc1ccc(Oc2ccccc2)cc1)(C(C)C)C(C)C)C(C)C`, for which the composite z-score in [1] is -0.496; in [2], 0.253; in [3], -0.133; in [4], 0.967; in assay [5], 0.766; in assay [6], -0.0929. Moreover, the composite z-score in [7] was 0.664; in [9], -0.0273; in assay [10], -0.0994; in assay [11] it was 0.578; in [15], 0.981; in assay [17], -0.192. Moreover, the figures for the composite z-score in assay [18], in assay [19] and in assay [20] were 0.267, -0.0319 and 0.0746, respectively. The z-score in assay [8] was -0.421 (inactive); in assay [12], 1.8 (inactive); in assay [13], 0.267 (inactive); in [14], 4.06 (inactive); in [16], 1.06 (inactive).

`C[N+](C)(C)CCCC[C@@H]1NC(=O)[C@H]2C[C@@H](C(=O)NCCCCCCNC(=O)CS)[C@@H](c3cccc(OCCO)c3)N2C1=O`: the composite z-score is 0.227 in assay [1]; 0.0439 in [2]; -0.172 in assay [3]; -0.83 in [4]; -1.34 in [5]; -0.861 in assay [6]. The composite z-score in assay [7] is 0.439; in assay [9] it was -0.948; in [10], -0.261; in assay [11], -0.452; in assay [15], 2.01; in assay [17], -0.0766. In addition, the results for the composite z-score in assay [18], in assay [19] and in assay [20] were -0.33, -0.837 and -0.268, respectively. Moreover, the z-score was 0.816 (inactive) in assay [8]; -0.173 (inactive) in assay [12]; 0.532 (inactive) in assay [13]; -0.0564 (inactive) in [14]; 0.154 (inactive) in assay [16].

Regarding `CCCCN1CC=CC23O[C@@H]4C=CCCOC(=O)C4[C@H]2C(=O)N(CCCCCCO)[C@@H]3C1=O` (stereo not given in full), the composite z-score in assay [1] is -0.206; in [2], -0.596; in [3] it was -0.246; in assay [4], -0.309; in assay [5], -1.1; in assay [6] it was 1.2. Moreover, the composite z-score in [7] is 1.41; in assay [9], -0.422; in [10] it was -0.7; in assay [11], 1.31; in assay [15] it was 1.74; in assay [17], -0.462. The composite z-score is -0.235 in assay [18], 0.294 in [19] and -0.227 in assay [20]. The z-score in assay [8] is 0.357 (inactive); in assay [12], -0.0739 (inactive); in [13], -0.576 (inactive); in [14], 0.2 (inactive); in assay [16], -0.444 (inactive).
